Results on 39 sequences are retold here after the supplement of paper PMC10338343.

The test system of assay [1] is MILI (PIWIL2) piRISC loaded with L1MC piRNA (26 nt). The experiment in a line: pre-steady-state target cleavage rate (min^-1); guide: L1MC piRNA 5'p-UAACUAAAUACUAUGCAAGCUGUAGG; higher = faster piRNA-guided slicing of the target. Put shortly: (§1)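 The pre-steady-state cleavage rate was derived from a burst-and-steady-state fit of Cleave-'n-Seq data. For these assays, 1 nM active affinity-purified piRISC loaded with a single synthetic guide was mixed with […] a transcribed, DNA-blocked target RNA library in HEPES–potassium acetate buffer at 33 °C, with or without 500 nM GTSF1 partner protein, for 0–8 or 0–960 min. Sequencing counts of uncleaved targets were normalised to depth and to weakly complementary targets, and k3 was capped at 0.0001 min^-1 after three trials were pooled.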

The subject of assay [2] is EfPiwi piRISC loaded with L1MC piRNA (26 nt). Nature of the assay: pre-steady-state target cleavage rate (min^-1); auxiliary factor: 500 nM Ephydatia muelleri Gtsf1; guide: L1MC piRNA 5'p-UAACUAAAUACUAUGCAAGCUGUAGG; MIWI and MILI are mouse PIWI proteins and EfPiwi is from a freshwater sponge; tags in brackets are library labels; higher = faster piRNA-guided slicing of the target. Put shortly: as §1
The mark [3] stands for this setting: auxiliary factor: 500 nM mouse GTSF1.
Where [4] appears, read: auxiliary factor: none (no GTSF1).

± gives the standard deviation.

For the sequence UCCUGGUACAGCUAGCUUAGUAUUUAGUUA, the “pre-steady-state target cleavage rate” value was found to be 0.248 ± 0.023 in assay [1] (setting [3]), 0.00768 ± 0.0025 in assay [1] (setting [4]) and 0.00544 ± 0.0027 in assay [2].

As to UCCUGGAUGUGCUGGCAUAGUAUUUAGUUA, the figures for the “pre-steady-state target cleavage rate” value in assay [1] (setting [3]), in assay [1] (setting [4]) and in assay [2] were 0.118 ± 0.012, 0.0112 ± 0.0037 and 0.00525 ± 0.0029, respectively.

Take UCCUGCUACAGGUAGCAUAGUAUUUAGUUA: the results for the “pre-steady-state target cleavage rate” value in assay [1] (setting [3]), in assay [1] (setting [4]) and in assay [2] were 0.367 ± 0.031, 0.00651 ± 0.0037 and 0.0207 ± 0.0042, respectively.

Turning to UCCUGGAAGAGGUUGCAUAGUAUUUAGUUA, the “pre-steady-state target cleavage rate” value in assay [1] (setting [3]) was 0.233 ± 0.012; in assay [1] (setting [4]), 0.0116 ± 0.0031; in assay [2], 0.00538 ± 0.0032.

For UCCUGGAUCAGCUUGCAUAGUAUAUUAGUUA, the “pre-steady-state target cleavage rate” value in assay [1] (setting [3]) was 0.273 ± 0.015; in assay [1] (setting [4]) it was 0.00593 ± 0.0025; in assay [2], 0.127 ± 0.043.

In the case of UCCUGGAUGAGCUUGCAUAGUAUUUAGUGA, the “pre-steady-state target cleavage rate” value was found to be 0.193 ± 0.025 in assay [1] (setting [3]), 0.00439 ± 0.003 in assay [1] (setting [4]) and 0.00681 ± 0.0032 in assay [2].

As for “UCCUGGAUCAGCUUGCAUAGUAUUUAGUUG [g2:g22:cont:t1G]”, the results for the “pre-steady-state target cleavage rate” value in assay [1] (setting [3]), in assay [1] (setting [4]) and in assay [2] were 0.285 ± 0.018, 0.00983 ± 0.0019 and 0.0209 ± 0.0054, respectively.

On to UCCUGGAUCUGCUUGCAUAGUAUUUUGUUA, for which the “pre-steady-state target cleavage rate” value is 0.092 ± 0.015 in assay [1] (setting [3]), 0.00429 ± 0.0026 in assay [1] (setting [4]) and 0.0153 ± 0.0053 in assay [2].

With UCCUGGAUCAGCUUGGAUAGUAAUUAGUUA, the “pre-steady-state target cleavage rate” value in assay [1] (setting [3]) stood at 0.167 ± 0.018; in assay [1] (setting [4]), 0.00352 ± 0.0023; in assay [2], 0.00256 ± 0.0025.

For UCCUCCUUCACCUUGCAUAGUAUUUAGUUA, the figures for the “pre-steady-state target cleavage rate” value in assay [1] (setting [3]), in assay [1] (setting [4]) and in assay [2] were 0.212 ± 0.028, 0.00635 ± 0.0025 and 0.0605 ± 0.021, respectively.

With UCCUGCAACUGCUUGCAUAGUAUUUAGUUA, the “pre-steady-state target cleavage rate” value was found to be 0.322 ± 0.025 in assay [1] (setting [3]), 0.00581 ± 0.0026 in assay [1] (setting [4]) and 0.0198 ± 0.0044 in assay [2].

With UCCUGGAUGUCGUGCAUAGUAUUUAGUUA, the “pre-steady-state target cleavage rate” value in assay [1] (setting [3]) came out at 0.115 ± 0.014; in assay [1] (setting [4]), 0.00386 ± 0.0022; in assay [2] it was 0.00802 ± 0.003.

As for UCCUGCUACAAGCUUGCAUAGUAUUUAGUUA, the “pre-steady-state target cleavage rate” value in assay [1] (setting [3]) turned out to be 0.157 ± 0.015; in assay [1] (setting [4]), 0.00805 ± 0.002; in assay [2] it was 0.00475 ± 0.0013.

Regarding UCCUGGAUGUCCUUACAUAGUAUUUAGUUA, the “pre-steady-state target cleavage rate” value is 0.0839 ± 0.012 in assay [1] (setting [3]), 0.00844 ± 0.002 in assay [1] (setting [4]) and 0.00492 ± 0.0036 in assay [2].

UCCUGGUACAGCCUGCAUAGUAUUUAGUUA: the “pre-steady-state target cleavage rate” value in assay [1] (setting [3]) amounted to 0.186 ± 0.024; in assay [1] (setting [4]), 0.0143 ± 0.004; in assay [2] it was 0.00984 ± 0.0036.

As for UCCUGGUUGAGCUUGCAUAGUAUUUAGUAA, the results for the “pre-steady-state target cleavage rate” value in assay [1] (setting [3]), in assay [1] (setting [4]) and in assay [2] were 0.196 ± 0.022, 0.00595 ± 0.0027 and 0.00604 ± 0.0023, respectively.

In the case of UCCUCGUACACCUUGCAUAGUAUUUAGUUA, the “pre-steady-state target cleavage rate” value was 0.239 ± 0.022 in assay [1] (setting [3]), 0.00634 ± 0.0021 in assay [1] (setting [4]) and 0.1 ± 0.029 in assay [2].

With UCCUGGUACAGCUUCGAUAGUAUUUAGUUA, the “pre-steady-state target cleavage rate” value in assay [1] (setting [3]) stood at 0.187 ± 0.025; in assay [1] (setting [4]), 0.00848 ± 0.0025; in assay [2], 0.00411 ± 0.0026.

As to UCCUGCUACACCUUGCAUAGUUUUUAGUUA, the “pre-steady-state target cleavage rate” value came out at 0.0358 ± 0.01 in assay [1] (setting [3]), 0.00475 ± 0.0022 in assay [1] (setting [4]) and 0.00395 ± 0.002 in assay [2].

Consider UCCUGGUACAGGUUGGAUAGUAUUUAGUUA, for which the “pre-steady-state target cleavage rate” value in assay [1] (setting [3]) is 0.303 ± 0.043; in assay [1] (setting [4]), 0.00912 ± 0.0032; in assay [2] it was 0.00482 ± 0.0022.

Regarding UCCUGGAUGUCCGUUGCAUAGUAUUUAGUUA, the “pre-steady-state target cleavage rate” value is 0.0604 ± 0.018 in assay [1] (setting [3]), 0.008 ± 0.0033 in assay [1] (setting [4]) and 0.00412 ± 0.0033 in assay [2].

For the sequence UCCUGGAUCAACUUGCAUAGUAUUUAGUUA, the “pre-steady-state target cleavage rate” value in assay [1] (setting [3]) was 0.265 ± 0.017; in assay [1] (setting [4]), 0.00729 ± 0.0025; in assay [2], 0.0635 ± 0.018.

Take UCCUGCUACAGCUUGAUAGUAUUUAGUUA: the “pre-steady-state target cleavage rate” value in assay [1] (setting [3]) was 0.133 ± 0.017; in assay [1] (setting [4]), 0.00396 ± 0.0021; in assay [2], 0.00658 ± 0.0031.

Consider UCCUGGAACAGCUUGCAAAGUAUUUAGUUA, for which the results for the “pre-steady-state target cleavage rate” value in assay [1] (setting [3]), in assay [1] (setting [4]) and in assay [2] were 0.135 ± 0.0089, 0.00796 ± 0.0019 and 0.0333 ± 0.0089, respectively.

Regarding UCCUGGUACAGCUCGCAUAGUAUUUAGUUA, the “pre-steady-state target cleavage rate” value in assay [1] (setting [3]) is 0.262 ± 0.023; in assay [1] (setting [4]) it was 0.0138 ± 0.0045; in assay [2], 0.00967 ± 0.0034.

As for UCCUCCUACAGCUUGCUUACUAUUUAGUUA, the “pre-steady-state target cleavage rate” value in assay [1] (setting [3]) was found to be 0.089 ± 0.011; in assay [1] (setting [4]), 0.00298 ± 0.0026; in assay [2] it was 0.0407 ± 0.015.

In the case of UCCUGCUACAGCUUGCUUAGUAUAUAGUUA, the “pre-steady-state target cleavage rate” value in assay [1] (setting [3]) worked out at 0.206 ± 0.028; in assay [1] (setting [4]) it was 0.00313 ± 0.0023; in assay [2] it was 0.0125 ± 0.0047.

Consider UCCUGGAUCACGUUGCAUAGUAUUUAGUUA, for which the “pre-steady-state target cleavage rate” value was determined as 0.206 ± 0.019 in assay [1] (setting [3]), 0.00683 ± 0.0026 in assay [1] (setting [4]) and 0.0686 ± 0.017 in assay [2].

On to UCCUGGUACAGCUUGGUUAGUAUUUAGUUA, for which the “pre-steady-state target cleavage rate” value in assay [1] (setting [3]) was determined as 0.192 ± 0.023; in assay [1] (setting [4]), 0.0135 ± 0.0038; in assay [2], 0.00478 ± 0.0032.

With UCCUGGAUGUCCUAUGCAUAGUAUUUAGUUA, the “pre-steady-state target cleavage rate” value in assay [1] (setting [3]) was determined as 0.0987 ± 0.02; in assay [1] (setting [4]), 0.00575 ± 0.0022; in assay [2], 0.00508 ± 0.0022.

For the sequence UCCUGGAUGUCCUUAGCAUAGUAUUUAGUUA, the “pre-steady-state target cleavage rate” value came out at 0.0724 ± 0.016 in assay [1] (setting [3]), 0.00307 ± 0.0025 in assay [1] (setting [4]) and 0.00479 ± 0.003 in assay [2].

Take UCCUGGAACAGCAUGCAUAGUAUUAAGUUA: the entries for the “pre-steady-state target cleavage rate” value in assay [1] (setting [3]), in assay [1] (setting [4]) and in assay [2] were 0.219 ± 0.027, 0.00548 ± 0.0019 and 0.00499 ± 0.0017, respectively.

For the sequence UCCUGGUACAGCUUGCAAUAGUAUUUAGUUA, the “pre-steady-state target cleavage rate” value amounted to 0.0322 ± 0.0093 in assay [1] (setting [3]), 0.00408 ± 0.0024 in assay [1] (setting [4]) and 0.00587 ± 0.0028 in assay [2].

Regarding UCCUGCUUCAGCUUGCAUAGUAUUUAGUUA, the “pre-steady-state target cleavage rate” value in assay [1] (setting [3]) worked out at 0.312 ± 0.019; in assay [1] (setting [4]) it was 0.0109 ± 0.0023; in assay [2], 0.103 ± 0.025.

Turning to UCCUGCUACAGCUUGCAUAGUAUUUGGUUA, the “pre-steady-state target cleavage rate” value in assay [1] (setting [3]) is 0.27 ± 0.029; in assay [1] (setting [4]), 0.00697 ± 0.0023; in assay [2] it was 0.00556 ± 0.0012.

Turning to UCCUGGAACAGCUUGACAUAGUAUUUAGUUA, the “pre-steady-state target cleavage rate” value in assay [1] (setting [3]) was found to be 0.213 ± 0.016; in assay [1] (setting [4]), 0.00586 ± 0.0022; in assay [2], 0.013 ± 0.004.

In the case of UCCUGGAACCAGCUUGCAUAGUAUUUAGUUA, the “pre-steady-state target cleavage rate” value was 0.365 ± 0.032 in assay [1] (setting [3]), 0.00736 ± 0.0021 in assay [1] (setting [4]) and 0.0336 ± 0.0098 in assay [2].

UCCUGGAUCAGCUUGCAUAGUAUUUAAGUUA: the “pre-steady-state target cleavage rate” value in assay [1] (setting [3]) was 0.251 ± 0.025; in assay [1] (setting [4]), 0.0108 ± 0.0029; in assay [2] it was 0.00608 ± 0.0023.

As for UCCUGGAACAGCAUGCAUAGUAUUUAGAUA, the figures for the “pre-steady-state target cleavage rate” value in assay [1] (setting [3]) and in assay [2] were 0.188 ± 0.022 and 0.00441 ± 0.0022, respectively.
